Data on 40 molecules can be found in PubChem BioAssay (NCI).

The panel holds about 79,000 compounds, 15% with a hit somewhere; the sample as a whole holds those more often. Unmarked numbers belong to inactive results. The source made the active and inactive calls. Rule as the data show it: active = growth inhibition above about 70%; inactive = the rest.

This assay is described as follows: NCI Yeast Anticancer Drug Screen. Data for the rad50 strain (AID 155).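 Also: 0% = growth of vehicle-only cultures of the same strain.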 Conditions: S. cerevisiae rad50 strain growth inhibition; at 50.0 µM; stronger effect = higher value. The essentials: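 Vehicle-treated cultures provide the reference for the growth inhibition reported for compound-exposed, repair-deficient yeast.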
In the case of `COCCN(CCOC)C(=O)Nc1cccc(Cl)c1`, the growth inhibition is 30.4%.
The result for `OCC(O)COCC#Cc1ccccc1` (stereo not given) reads 6%.
The result for `CCC1=NS(=O)(=O)c2c(ncn2C)N1` reads 11%; that for `COc1ccccc1C(O)c1ccccc1` (stereo not given), 9.6%.
To `O=C(/C=C/c1ccccc1)[c-]1[c-][c-][c-][c-]1.[Fe].[c-]1[c-][c-][cH-][c-]1` belongs 10.9%; to `COC(=O)c1cc(-c2ccncc2)[nH]c(=O)c1C#N`, -5.05%.
Consider `COC(=O)C1(CC(=O)c2ccc(Cl)cc2Cl)NC(=S)NC(=O)C1C#N` (stereo not given), for which the growth inhibition was 19.4%.
To `COC=C(C(=O)OC)C(=O)OC` belongs -1.65%.
To `NC(=O)c1cccc(NC=O)c1` belongs 5.3%; to `CCOC(=O)C(C(=O)OCC)C(C)(C)C`, -96.7%.
To `COC(=O)C(Cc1nc2ccccc2[nH]c1=O)C(=O)C(=O)Nc1ccc([N+](=O)[O-])cc1[N+](=O)[O-]` (stereo not given) belongs 7.25%; to `O=S(=O)(O)c1cccc(/C(=N\Nc2ccccn2)c2ccccn2)c1`, 44%; to `CC(NC(=O)C(Cc1ccccc1)NC(=O)OCc1ccccc1)C(=O)NC1C(CO)OC(n2cnc3c(N)ncnc32)C1O` (stereo not given), 15.3%.
As to `CCOC(=O)c1cc2c(nc1N)C(=O)CCCC2`, the growth inhibition was -34.5%.
The result for `CN1CCS(=O)(=O)NC(Cc2ccccc2)C(=O)N2CCCC2C1=O` (stereo not given) reads -6.5%; that for `O=S1(=O)CCC(Br)c2ccccc2C1` (stereo not given), 6.15%; that for `Nc1ccc(S(=O)(=O)c2ccc(Nc3ccnc4cc(Cl)ccc34)cc2)cc1`, 23.1%.
For `CCN(CC)CCC(=O)N1C/C(=C/c2ccccc2)C(=O)/C(=C\c2ccccc2)C1`, the growth inhibition was 47.4%.
To `Cc1cc2cc3oc(C)cc3cc2o1` belongs 6.3%.
The result for `N#CC1=C(Nc2ccccc2)CCC1` reads 5%.
To `CCOC(=O)c1ccc(-n2nc3nc(N)[nH]c(=O)c3n2)cc1` belongs -17.8%; to `O=C1C2C3C=CC(C2C(=O)N1CCl)C1C2C(=O)N(CCl)C(=O)C2C31` (stereo not given), 4.2%; to `COc1cccc(Oc2c(O)c3ccc(OC)cc3oc2=O)c1`, 1%.
For `OCC1=CC(c2ccccc2)(c2ccccc2)c2ccccc21`, the growth inhibition is 95.2% (active).
To `Nc1nc2c(c(=O)[nH]1)C(c1ccccc1)C(c1ccccc1)C2` (stereo not given) belongs -2.85%.
The result for `CCCCCC1OC1CC1OC1CCCCCCCC(=O)O` (stereo not given) reads -5.5%; that for `CCOP(=O)(OCC)/C(C#N)=C/c1cccc([N+](=O)[O-])c1`, -14.2%; that for `OC1C=COC2COC(c3ccccc3)OC12` (stereo not given), 4.1%.
The result for `O=C(O)COc1ccc2ccccc2c1` reads -15.4%; that for `COC(=O)C1=C(C(=O)OC)C2CCCOC2=C(C)C1` (stereo not given), -1.35%; that for `Cc1ccc2ccc(=O)oc2c1`, 7.9%.
Consider `CCOc1ccc(N=Nc2ccc3oc(=O)c(C(=O)Nc4ccc(OC)cc4)cc3c2)cc1`, for which the growth inhibition was 11.4%.
As to `CCCc1cc(=O)oc2c(C=O)c(O)cc(O)c12`, the growth inhibition is 37.9%.
The result for `CN(C)/C=N/NC(=O)C(O)c1ccccc1` (stereo not given) reads 10.3%; that for `C/C(CC(=O)Nc1cccc([N+](=O)[O-])c1)=N\NC(=O)CC#N`, -3.45%.
The result for `CC(=O)OC1C(NC(=O)OCc2ccccc2)CC(NC(=O)OCc2ccccc2)C(O)C1O` (stereo not given) reads 34.4%; that for `N#Cc1[nH]c(=S)[nH]c1N`, 4.1%.
On to `CCc1cccc(CC)c1Nc1nc(C)nc2c1cnn2C`, for which the growth inhibition was -3.55%.
The result for `O=CNNC(=O)Nc1cccc2ccccc12` reads -29.9%.
In the case of `CC(C)C(Br)CCC1=CCC(Br)(Br)C1` (stereo not given), the growth inhibition is 79.1% (active).
